Experimental data reported in PubChem BioAssay AID493074 (National Center for Advancing Translational Sciences (NCATS), 2011).
This is one part of the list. Inconclusive results are not listed. The source made the active and inactive calls. Calls come from the whole dose curve; as a rule, active = well fitted cell-killing curve with a large enough effect; inconclusive = small, poorly fitted or top-dose-only effect; inactive = no such curve, though single readings can be large or run the other way.

test: H358 Cell Viability Secondary Assay for qHTS Assay for Epigenetic Modulators: Round 2; settings: H358 NSCLC viability, ATP luminescence, 72 h
Description: NIH Molecular Libraries Screening Centers Network [MLSCN] NIH Chemical Genomics Center [NCGC] MLSCN Grant: 1 X01 MH079860-01 Assay Provider: Elisabeth D. Martinez, University of Texas SW Medical Center NCGC Assay Overview: This secondary assay characterizes selected actives identified in the qHTS of the Locus Derepression (LDR) assay (PubChem AID 1865). The LDR assay detects the derepression of a GFP reporter that is stably integrated in a region of the genome of murine c127i mammary cells that is presumably silenced. Compounds that cause derepression of the locus to express GFP are identified by enumerating GFP positive cells using a laser-scanning microplate cytometer. Selected LDR actives were assayed for killing of H358 non-small cell lung carcinoma (NSCLC) cells. […] Cell viability was measured using a luminescence-based detection reagent that measures cellular ATP levels.
NCGC Assay Protocol Summary H358 cells were seeded at 125 cells/5 uL/well in white, solid bottom, 1536 well plates (Greiner). […] Plates were incubated 72 hours at 37deg C and 5% CO2, then 3.5 uL/well CellTiter-Glo(R) (Promega) detection reagent was added, plates were incubated at ambient temperature for 10 minutes and luminescence was measured by a ViewLux (Perkin Elmer) reader. […] A quantitative high-throughput screen identifies potential epigenetic modulators of gene expression. […]

Row | SMILES | Potency
1 | O=C1NC(=O)N(CCc2ccc(F)cc2)C(=O)/C1=C/C=C/c1ccccc1 | 8.88 µM (active)
